Compound activity: PubChem, Broad Institute
MITF TRPM1 inh – inhibitors of MITF-driven TRPM1 promoter in melanoma cells; SK-MEL-5 TRPM1 promoter luciferase, 24 h; inhibition, % at 12.5 µM; hit rate 0.83% among 330,000;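 active = mean inhibition across replicates of 60% or more, whatever share of single replicates reaches that level; inconclusive = some that reach 60%, reason not given; inactive = mean inhibition across replicates below 60%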
PAX8 inh HTS – inhibitors of PAX8 transcriptional activity in RMG-I cells; RMG-I TPO-luciferase reporter, SteadyGlo, 24 h; inhibition, % at 12.6 µM; AID 652154; hit rate 1.2% among 360,000;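 active = mean replicate inhibition at least 60% with every replicate also reaching 60%; inconclusive = only one of the two criteria is met; inactive = mean below 60% and not all replicates reaching 60%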;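 note: luciferase light reporting Pax8 driven TPO promoter activity; plate controls were median of neutral control wells for no effect and mitoxantrone controls for full effect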
EBV LMP1 NFkB – Epstein-Barr LMP1 NF-kappaB reporter inhibition | hit rate 0.69% among 350,000 | AID 504558 | inhibition, % at 12.5 µM | LMP1-induced NF-kappaB luciferase reporter cells, luminescence; in the data active = inhibition above about 41%; inconclusive = no clear call, values can overlap the other calls;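 note: 0% = neutral control wells and 100% = reference inhibitor control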
EWS-Fli inh – EWS/Fli transcriptional activity inhibition; A673 NR0B1-luciferase reporter, viability-normalised; inhibition, % at 12.6 µM; hit rate 0.67% among 350,000; AID 651661;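 active = mean inhibition of at least 50% after viability correction, with every replicate also passing that limit; inconclusive = mean reaches 50% but only one of two replicates passes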;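 note: firefly luciferase signal divided by Alamar Blue viability fluorescence both relative to DMSO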
Shn3 3UTR inh – Schnurri-3 reporter inhibition in Clone20 osteoblasts; inhibition, % at 12.5 µM; hit rate 0.52% among 360,000; Clone20 osteoblast Shn3 3'UTR firefly luciferase, 24 h;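 active = mean inhibition of at least 75% with every replicate also reaching 75%; inconclusive = mean inhibition at least 75% but some replicate below; inactive = mean inhibition below 75%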;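 note: 0% = median of neutral control wells and 100% = pilot-screen positive control compound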
LGR2 antag – inhibitors of bursicon-induced Drosophila LGR2 receptor cAMP signaling | HEK293 LGR2, CRE-luciferase, bursicon-stimulated, 4 h | inhibition, % at 9.99 µM | hit rate 0.35% among 380,000 | AID 720647;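 active = drop in luminescence signal, shown as inhibition above about 50% in the replicate tests, limit read from the data, passing the limit was not always enough; inconclusive = probably only some replicates passing the limit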;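 note: agonist challenge used bursicon conditioned medium at about half maximal strength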
* = called active by the depositor; ? = inconclusive; · = no result given. An excerpt weighted towards active compounds, which were near 2.2% of everything screened.

SMILES	MITF TRPM1 inh	PAX8 inh HTS	EBV LMP1 NFkB	EWS-Fli inh	Shn3 3UTR inh	LGR2 antag
Cc1ccc(/C=C2\C(=O)ON=C2c2ccccc2)o1	-1.2	0.8	-19.4	4.1	-5.7	2.8
O=C(Cc1cccnc1)N1CC(=O)N2[C@H](CO)[C@H](c3ccc(/C=C/c4ccccc4)cc3)[C@@H]2C1	·	-0.6	·	-3.4	·	2.3
O=[N+]([O-])c1ccc(Cl)cc1Sc1nc2ccccc2o1	-6.1	·	1.5	12.0	-11.9	20.6
CC[n+]1c(/C=C/c2cc([N+](=O)[O-])ccc2O)ccc2ccccc21	-13.0	19.0	6.3	-11.9	-25.5	2.4
CCCNC(=O)C(=O)Nc1ccc2c(c1)N(S(=O)(=O)c1cccs1)CCC2	17.1	28.2	-13.6	35.2	8.4	6.8
CCOC(=O)NC1CCc2cc(OC)c(OC)c(OC)c2-c2ccc(SC)c(=O)cc21 (configuration not stated)	33.1	83.4*	-0.2	35.2	-2.6	-17.2
COCC(=O)N1[C@H](CO)[C@H](c2ccccc2)C12CN(C(=O)NC1CCCC1)C2	·	·	·	2.8	·	-5.5
O=C(/C=C/c1ccc(O)c(O)c1)OCCc1ccccc1	-71.0	-14.3	-22.4	40.7	95.5*	-92.1
NCC[C@@H]1CC[C@H](NC(=O)C2CC2)[C@H](CO)O1	·	·	·	-6.4	·	-2.3
COc1cccc2c1C(=O)c1c(O)c3c(c(O)c1C2=O)C[C@@](O)(C(=O)CO)C[C@@H]3O[C@H]1C[C@H](N)[C@H](O)[C@H](C)O1	86.9*	103.7*	83.7*	46.6	92.0*	·
CCCN1C[C@H](C)[C@H](OC)CN(C)C(=O)c2cc(NC(=O)Nc3ccccc3F)ccc2OC[C@@H]1C	·	-25.4	·	3.1	·	-10.0
CCOc1ccc(S(=O)(=O)N2CCC(C(=O)NCCc3ccc(S(N)(=O)=O)cc3)CC2)cc1	5.1	-8.4	48.9*	8.5	5.7	-6.5
CCCNC(=O)N1C[C@@H]2[C@H](c3ccccc31)[C@@H](CO)N2C(=O)Nc1ccccc1F	·	5.8	·	-1.7	·	4.0
COc1ccc(-c2nc(-c3ccccn3)ncc2S(C)(=O)=O)cc1	-3.5	11.3	3.6	9.6	14.4	2.5
COc1ccc2c(C)nc(Nc3nc(-c4ccccc4)cc(=O)[nH]3)nc2c1	70.2*	95.2*	-142.8	32.9	-96.6	?
Cn1c(=O)c2[nH]c(N=Nc3ccc(N)cc3N)nc2n(C)c1=O	10.3	-8.7	51.1*	-2.6	-1.9	-6.7
COc1cc(SC#N)ccc1N=Cc1c(C)[nH]n(-c2ccc(C)c(C)c2)c1=O	87.8*	33.5	-382.7	11.2	?	·
CCOC(=O)N1CCN(S(=O)(=O)Cc2ccccc2)CC1	10.8	·	-2.9	·	-10.6	-1.6
COc1ccc(C(Nc2ccccn2)c2oc(CO)cc(=O)c2O)cc1 (configuration not stated)	-13.1	-6.6	68.2*	-5.9	-29.1	4.9
Cc1c(CCO)c(=O)n2n1CCCC2	-2.2	-12.9	52.1*	7.5	-19.9	4.0
CC(C)COc1ccc(-c2nnc(-c3ccco3)o2)cc1	-33.1	·	18.9	·	-3.0	·
Oc1ccc(C[C@H]2CNC(=S)N2C[C@H]2CCCN2C[C@H](Cc2ccccc2)N2C[C@H](Cc3ccc(O)cc3)N(CC3CCCCCC3)C2=S)cc1	·	10.8	·	18.3	-1.4	-29.1
Cc1onc(C(=O)N2CCN(c3ccccc3)CC2)c1[N+](=O)[O-]	0.0	15.0	-6.0	·	-31.5	-10.3
COc1ccc(NC(=O)Nc2ccc3c(c2)[C@H]2C[C@@H](CC(=O)N4CCOCC4)O[C@H](CO)[C@H]2O3)cc1	·	2.2	·	-1.2	·	-19.1
C[C@H]1CN([C@@H](C)CO)C(=O)c2cc(-c3cccnc3)cnc2O[C@@H]1CN(C)C(=O)NC1CCCC1	·	·	·	-11.7	·	18.8
SMILES	MITF TRPM1 inh	PAX8 inh HTS	EBV LMP1 NFkB	EWS-Fli inh	Shn3 3UTR inh	LGR2 antag
C#CCOCCOCCOCCNc1nc(N2CCN(C(=O)CCCCCCCCCCNC(=O)[C@H]([C@@H](C)CC)n3cc(CCCCCN)nn3)CC2)nc(N2CCN(C(=O)CCCCCCCCCCNC(=O)[C@H](CO)n3cc(CCCCCN)nn3)CC2)n1	81.6*	·	6.3	·	29.6	·
C=C1CCC[C@]2(C)C[C@H]3OC(=O)C(CN(C)CC(OC)OC)[C@H]3CC12 (some centres not stated)	43.8	63.2*	14.3	9.5	-19.1	-0.9
Cc1c(NC(=O)c2cccc(NC(=O)COc3ccccc3C#N)c2)c(=O)n(-c2ccccc2)n1C	50.6	65.1*	54.5*	?	9.6	?
CCOC(=O)N(O)c1ccc(C=Cc2ccccc2)cc1	-56.2	-70.7	86.2*	-62.7	28.8	67.0*
CCCCC(=NCCc1c(C)[nH]c2ccccc12)C1=C(O)CC(c2ccccc2)CC1=O (configuration not stated)	-1.6	25.9	12.1	50.8*	11.4	12.0
Cn1nc(-c2ccccn2)nc2c(=O)n(C)c(=O)nc1-2	103.8*	105.2*	14.1	37.4	97.6*	102.5*
COc1cc(Cl)cc(/C=N\NC(=O)c2ccc3c(c2)OCO3)c1O	·	41.7	31.3	13.8	88.0*	9.2
COc1ccc(Nc2oc(COc3ccc(Cl)cc3)nc2C#N)cc1	27.1	26.2	46.1*	·	18.8	·
COc1ccc(/C=N/NC(=O)c2nc(-c3ccccc3)n(-c3ccccc3)n2)c(O)c1	57.5	43.4	18.5	·	90.7*	19.9
O=C([C@H]1[C@H](CO)[C@H]2Cn3c(cccc3=O)[C@H]2N1CCC(F)(F)F)N1CCCCC1	·	·	·	-3.9	·	5.8
Cc1cccc(NC(=O)c2cnc3ccccn3c2=O)c1	14.2	-223.8	51.1*	58.3*	11.9	·
CO[C@H]1CN(C)C(=O)c2cc(NS(=O)(=O)CC(F)(F)F)ccc2OC[C@H](C)N(Cc2ccccn2)C[C@@H]1C	·	0.0	·	3.5	·	-19.7
CCOc1ccc2[nH]c(C(=O)N/N=C/c3ccc(OC)cc3)cc2c1	15.6	14.7	7.8	?	4.4	-11.5
C[C@H](CO)N1C[C@H](C)[C@H](CN(C)C(=O)Nc2ccccc2)Oc2ccc(N(C)C)cc2CC1=O	·	-2.5	·	-4.4	·	3.0
Nc1c(Cl)ncnc1N/N=C/c1ccccn1	·	67.0*	·	·	·	4.9
CCC(CO)Oc1cc(NCc2ccc(O)cc2)c2ncn(C(C)C)c2c1 (configuration not stated)	-9.2	8.0	2.5	8.1	-17.2	7.3
COc1ccc2c3c([nH]c2c1)[C@H](CO)N(C(=O)c1ccc(F)cc1)CC31CN(C(=O)NC(C)C)C1	·	-0.6	·	3.1	·	7.5
COc1cc(/C=C/C(=O)N2C(=O)c3cccc(N)c3C2=O)cc(OC)c1OC	21.5	1.4	-29.6	-4.2	-19.4	0.6
O=C(Nc1cnc2ccccn2c1=O)c1ccc(Cl)cc1Cl	33.5	-34.1	43.5*	40.8	15.8	70.6*
C[n+]1ccc(/C=N/Nc2nc(Cl)c(C#N)c(Cl)c2Cl)cc1	5.2	63.1*	-10.9	-17.0	-2.3	6.0
COc1ccc(OC)c(NC(=O)COC(=O)COc2ccc(Nc3ccccc3)cc2)c1	-3.3	-2.1	69.6*	1.3	4.8	·
C[C@@H]1CN([C@@H](C)CO)C(=O)c2cccc(NC(=O)c3nc4ccccc4s3)c2O[C@@H]1CN(C)Cc1ccncc1	·	-3.5	·	2.0	·	-18.6
CCC(=O)N1CCN(c2nc(CC)nc3sc4c(c23)CCCC4)CC1	3.0	14.2	-0.6	14.3	-5.1	-1.7
